The source of these data is publication PMC12136788.

Sequences and labels used below:
T1: UNK ZnF1-3 (human, UniProt Q9C0B0 31-174)
T1 sequence: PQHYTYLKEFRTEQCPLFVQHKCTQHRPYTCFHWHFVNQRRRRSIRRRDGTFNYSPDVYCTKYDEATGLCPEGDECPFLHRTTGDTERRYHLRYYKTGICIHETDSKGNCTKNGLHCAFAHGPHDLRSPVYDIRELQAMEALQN

B1: 32462045_32462714_1507_3pUTR_ENSMUSG00000027668_ENSMUST00000091257|mouse|control|control (ssRNA)
RNA: GGGAGUUCUACAGUCCGACGAUCACUCUUAUACACUUUCAGUACACUGGGGGUAGGAUGAAACUCAGAACAAAACUCAUCAACCAAAACAGAUAGUCGACAAAUUUCAUCUGUCAUUGCACAAGAAACCUUGUUUGCCACCUCCAACAGAGGAUUGAGCAUCA
B2: 7395510_7396407_2237_ncRNA_ENSMUSG00000031153_ENSMUST00000132456|mouse|control|control (ssRNA)
RNA: GGGAGUUCUACAGUCCGACGAUCAUGUUCUGCAGCUUCUUGUUCAUUUCUCGAAGGUUCUCAUCGCCUGGCUUCACUAGGUCUCUCAGGACACUGCCCAGCCCACUUCGGUCUGUGUGGCCUGCUGCCACAGACACAUCAAUCCAACAGAGGAUUGAGCAUCA
B3: chr9:14812383:14812384:-_ENSMUSG00000031934_ENSMUST00000164273|mus_mus|mus_mus_mus_hu_True|28_28 (ssRNA)
RNA: GGGAGUUCUACAGUCCGACGAUCAUAGCCCAGGUAGAUACACGCUAACAGUAUAAUGAUGAGUGUCAGCAGGCGGCAGCUAAUGUACUUGAUGAUUAAAUUAUUAGAGUUCUUUUUUGUCUUCAAGUACUGCUCCACAAUUGGCAACAGAGGAUUGAGCAUCA
B4: chr13:51246309:51246310:+_ENSMUSG00000021395_ENSMUST00000095797|mus_hu|FALSE|FALSE (ssRNA)
RNA: GGGAGUUCUACAGUCCGACGAUCCCCACAGUGAAGCACGAGGGACAGAGCGACUGCAGCUGUGGACAGAAAACUGAGGUACUGUGUUUACAUGGUGAGUGGUCGUUACCAUCCAACAGCACAAGGCACAAAAAAUGGGCAUCACAACAGAGGAUUGAGCAUCA
B5: chr11:54532911:54532912:-_ENSMUSG00000052298_ENSMUST00000064104|mus_hu|FALSE|FALSE (ssRNA)
RNA: GGGAGUUCUACAGUCCGACGAUCGGGUCGGCAGUGAAAAGAAAAAUGUUUAAAAUAGAAAAAAAAAACUGCAAAAUGGUGUUAGCAUUCACAAAAAAGAUCAUGCGAAGAUCAGAUCCAUACUGAUUAAACAUUGAAAAUUCACAACAGAGGAUUGAGCAUCA
B6: chr5:144471560:144471561:-_ENSMUSG00000051306_ENSMUST00000053287|mus_hu|FALSE|FALSE (ssRNA)
RNA: GGGAGUUCUACAGUCCGACGAUCGAGACUCCAGUAUCAGUGAAGACAAGAGACGCUGUAUCAAAAAGUGUUGUGUAAUAGAAACAUACUGUCGGCUUUACAAAUCAUGUCUGGGUUAUACAUUCAUAAUGUAAAUACUCAUCACAACAGAGGAUUGAGCAUCA
B7: chr7:140404665:140404666:+_ENSG00000090266_ENST00000247866|hu_hu|hu_hu_hu_mus_False|18_38 (ssRNA)
RNA: GGGAGUUCUACAGUCCGACGAUCUGCUCCUACUCGUCCAGAGAGUUUACAGUGUCAGUCCUCGUCAUCAGGAGGGAUUCCCAGUUCUUCAUCUGUCCACUGGGAAGGAUCUGGAUACGGAAAGUGACCCAGCACAGCAUCCGACAACAGAGGAUUGAGCAUCA
B8: chr6:89793807:89793808:+_ENSG00000146278_ENST00000336032|hu_mus|FALSE|FALSE (ssRNA)
RNA: GGGAGUUCUACAGUCCGACGAUCACUUCCCAUCCAGUGACUCGGAGGCUUUGGGAGGACACUAGGGGAAGGUGGGUCACUGAACUUUGCUCCGGCGUAAUUUUCCUUUUGGCUCACUUCUGUUAGAAAUGCUGAUUUCUUCAACAACAGAGGAUUGAGCAUCA
B9: chr9:104153060:104153061:-_ENSG00000136897_ENST00000374865|hu_mus|FALSE|FALSE (ssRNA)
RNA: GGGAGUUCUACAGUCCGACGAUCAUGAGAUUCCAAGCGACUCUGGAGAUCACUGGGCGGUGUGUAUGCUCGGCUUCGUAAGGGUGGACACACCAAAACAGGUUCUUUUUUCACUUCUUCCACUGUCUCUGCCACAACUGGCUCCAACAGAGGAUUGAGCAUCA
B10: chr19:37005844:37005845:-_ENSG00000254004_ENST00000523638|hu_mus|FALSE|FALSE (ssRNA)
RNA: GGGAGUUCUACAGUCCGACGAUCGGGAGUUUUCUUAGAUUCACUGGGUCUCUCUUCGGUAUGUUGUUUCUGAUGAGAAAGGAAGUUUCCUCUCUGGCUGAAGGCCUUCCCACAUUCCCCACACUUGUAGGACUCCCUCCUUGGCAACAGAGGAUUGAGCAUCA
B11: 118238769_118243032_844_CDS_ENSMUSG00000005102_ENSMUST00000005233|mouse|control|control (ssRNA)
RNA: GGGAGUUCUACAGUCCGACGAUCAGAGAAAUGGAGGAUGUCACACGAGCCAGGAGAGGGUUCACCACUACACACAGAAUACUGACGUUCUCGCCUGGACCUUCCUGAGGAGUAUGUCCGGGCUUUACCAUUUCCUACAAAGUCCAACAGAGGAUUGAGCAUCA
B12: chr16:94690093:94690094:+_ENSMUSG00000040785_ENSMUST00000117648|mus_hu|mus_mus_mus_hu_True|18_68 (ssRNA)
RNA: GGGAGUUCUACAGUCCGACGAUCGGGCUGGGAUGACGGACACACAGCCUCGAUUCCAGGGGGAAAAAAAAAUAGCCGAUACUAAUUAAAAAGUGUUAAUGAUUUUUGAAAAUCAGAUGUAGAUUAAAAAAGAUGAAAAGCAAACAACAGAGGAUUGAGCAUCA
B13: chr12:72179577:72179578:+_ENSG00000080371_ENST00000261263|hu_mus|motif|central (ssRNA)
RNA: GGGAGUUCUACAGUCCGACGAUCGUUUAGCACUUAAGGUCUCUGCAGUGUUAUAAACGUAAUUGAAAAUACUGUUAAUUCGGUAACUCCAUUGGUAAAAUGAUGUGACUUGGAAUAUGGCAGUCUUCAUGUUGAGGGCAAUGACAACAGAGGAUUGAGCAUCA
B14: chr1:150192712:150192713:-_ENSG00000143401_ENST00000314136|hu_hu|FALSE|FALSE (ssRNA)
RNA: GGGAGUUCUACAGUCCGACGAUCGCACCAUACUACACCUGUGUAAAAGUGAUCAUGUUUUAAUUAUGGGCUAAAAAUGACUAAUACAGUAAGCUUGAAUUUAAAAAAUUAAGUCUAAAUAAAUUGCUAGGGAAUUCCACAAUGCAACAGAGGAUUGAGCAUCA
B15: chr16:11966626:11966627:-_ENSG00000103342_ENST00000563468|hu_hu|FALSE|FALSE (ssRNA)
RNA: GGGAGUUCUACAGUCCGACGAUCUUGUAACAUGUGCACACACACUCGCACACUCAGAAUGAUCUGCCUGGGGGAAAAAUACUAAAUAUGCCUAAGGGGAAAAUGAAAAAUAAAAAAAUUCCUGUAGGUUUUCAUUAUUGUAGGCAACAGAGGAUUGAGCAUCA

Whole data set: some 24,000 sequences, median “enrichment r” near 0.99, cut for the highest 2% near 3.7. Only a selection was taken, and the highest values are over-represented in it overall.

The assay has as its target T1, UNK ZnF1-3. Nature of the assay: nsRBNS (natural sequence RNA bind-n-seq); RBNS binding buffer (assumed for nsRBNS): 25 mM Tris pH 7.5, 150 mM KCl, 3 mM MgCl2, 0.01% Triton X-100, 500 ug/ml BSA, 20 U/ml SUPERase-In, 4 C; UNK is unkempt and MSI1 is Musashi-1; names of the RNAs are library labels; protein concentration not given here; high values mean tight binding.
B1 gave a binding signal of 1.52 enrichment R. The result for B2 reads 0.526 enrichment R. The same measure for B3: 1.74 enrichment R; for B4: 1.39 enrichment R; for B5: 4.5 enrichment R. The same measure for B6: 1.01 enrichment R; for B7: 1.45 enrichment R; for B8: 0.744 enrichment R. B9: the binding signal was 0.821 enrichment R. The result for B10 reads 0.845 enrichment R.

Consider B11, for which the binding signal stood at 1.63 enrichment R. The same measure for B12: 3.66 enrichment R; for B13: 0.946 enrichment R.

Molecule B14 gave a binding signal of 5.25 enrichment R.

As to B15, the binding signal was 3.28 enrichment R.
